Data reported in paper PMC5540273 (PLoS ONE, 2017).

Tests used:
Details in all cases: concentration: 1 μM, replicates: in singlicate; n = 1
HPK1 = test system: HPK1
HUNK = test system: HUNK
ICK = test system: ICK
IGF1R = test system: IGF1R
IKK-alpha = test system: T1, IKK-alpha
T1 construct: gene CHUK

IKK-beta = test system: T2, IKK-beta
T2 construct: gene IKBKB

IKK-epsilon = test system: T3, IKK-epsilon
T3 construct: gene IKBKE

INSRR = test system: INSRR
INSR = test system: INSR
IRAK1 = test system: IRAK1
IRAK3 = test system: IRAK3
IRAK4 = test system: IRAK4
ITK = test system: ITK
[1] = test system: JAK1(JH1domain-catalytic)
[2] = test system: JAK1(JH2domain-pseudokinase)
[3] = test system: JAK2(JH1domain-catalytic)
[4] = test system: JAK3(JH1domain-catalytic)
JNK1 = test system: T4, JNK1
T4 construct: gene MAPK8

JNK2 = test system: T5, JNK2
T5 construct: gene MAPK9

JNK3 = test system: T6, JNK3
T6 construct: gene MAPK10
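Further: KINOMEscan kinase panel screen.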

| Structure (SMILES) | %Inh (HPK1) | %Inh (HUNK) | %Inh (ICK) | %Inh (IGF1R) | %Inh (IKK-alpha) | %Inh (IKK-beta) | %Inh (IKK-epsilon) | %Inh (INSRR) | %Inh (INSR) | %Inh (IRAK1) | %Inh (IRAK3) | %Inh (IRAK4) | %Inh (ITK) | %Inh [1] | %Inh [2] | %Inh [3] | %Inh [4] | %Inh (JNK1) | %Inh (JNK2) | %Inh (JNK3) |
| --- | --- | --- | --- | --- | --- | --- | --- | --- | --- | --- | --- | --- | --- | --- | --- | --- | --- | --- | --- | --- |
| CC(C)Oc1ccc2c(-c3ccnc(Nc4ccc(N5CCN(C)CC5)cc4)n3)cnn2n1 [GW696155] | 54% | 0% | 49% | 0% | 100% | 100% | 54% | 0% | 21% | 99.9% | 94.2% | 60% | 0% | 48% | 93.5% | 99.4% | 100% | 100% | 99.7% | 99.9% |
| COc1cc2ncn(-c3cc(OCc4sccc4Cl)c(C(N)=O)s3)c2cc1OC [GSK448459] | 52% | 0% | 12% | 0% | 0% | 0% | 0% | 0% | 0% | 35% | 0% | 4% | 12% | 0% | 0% | 2% | 0% | 20% | 11% | 7% |
| O=c1cc(N2CCOCC2)nc2n(Cc3cccc(Cl)c3Cl)c(C3CC3)nn12 [GSK2358994] | 14% | 0% | 4% | 0% | 0% | 0% | 0% | 0% | 0% | 0% | 0% | 0% | 4% | 9% | 3% | 6% | 0% | 19% | 0% | 0% |
| NS(=O)(=O)c1cccc(-c2ccc3ncc(N4CCOCC4)nc3c2)c1 [GSK1535721] | 37% | 0% | 0% | 2% | 0% | 0% | 34% | 0% | 7% | 1% | 0% | 11% | 3% | 8% | 5% | 0% | 0% | 3% | 0% | 0% |
| CCc1nc(-c2cccc(C)c2)c(-c2ccnc(NCc3ccccc3)c2)s1 | 0% | 0% | 0% | 0% | 15% | 2% | 0% | 9% | 0% | 0% | 0% | 0% | 13% | 7% | 31% | 0% | 4% | 0% | 8% | 20% |
| COC(=O)Nc1nc2cc(Oc3ccc(NC(=O)Nc4cc(F)ccc4F)cc3)ccc2[nH]1.Cl [GW701424] | 30% | 20% | 0% | 18% | 33% | 4% | 16% | 0% | 0% | 36% | 0% | 6% | 0% | 26% | 0% | 1% | 0% | 0% | 2% | 0% |
| O=C(NOCC1CC1)c1ccc(F)c(F)c1Nc1ccc(I)cc1Cl | 12% | 0% | 100% | 0% | 46% | 35% | 0% | 0% | 0% | 0% | 0% | 0% | 0% | 0% | 0% | 0% | 0% | 0% | 0% | 0% |
| COc1ccc(Nc2nccc(N3CCC(NC(=O)Nc4cccc(C(C)=O)c4)C3)n2)cc1 (centres unmarked) [GSK1379731] | 40% | 3% | 0% | 0% | 9% | 1% | 0% | 0% | 0% | 6% | 0% | 4% | 14% | 0% | 0% | 17% | 0% | 14% | 15% | 4% |
| Cc1nnc(-c2ccc(C)c(-c3ccc(C(=O)Nc4ccc(NS(C)(=O)=O)cc4)cc3)c2)o1 [GW702865] | 0% | 15% | 0% | 17% | 0% | 0% | 31% | 0% | 0% | 17% | 0% | 0% | 0% | 9% | 0% | 0% | 0% | 0% | 0% | 0% |
| CN1c2ccc(CNc3ccc(F)cc3)cc2-c2c(cnn2C)S1(=O)=O | 17% | 34% | 0% | 0% | 0% | 0% | 0% | 0% | 0% | 0% | 0% | 0% | 0% | 2% | 20% | 0% | 0% | 0% | 0% | 0% |
